Hits are enriched below; roughly 12% of the tested compounds scored in any of these assays.
Sfp inh: blocks B. subtilis Sfp PPTase activity. AID 1490. Biochemical Sfp PPTase activity, qHTS. 310,000 tested, 3.5% active. Potency, µM, for inactives: largest response in the series, negative = inhibition, actives largely listed as inhibitors;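 also: the enzyme is Sfp with the accession as filed and its product quenches rhodamine fluorescence; 0% = enzyme reaction without inhibitor and -100% = no enzyme wells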
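Reaction rates are the 30-min fluorescence difference (ex 525, em 598 nm) in wells containing 15 nM Sfp, 5 uM rhodamine-CoA and 12.5 uM BHQ-2-YbbR at pH 7.6 with 10 mM MgCl2.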
HP1b binding inh: inhibitors of HP1-beta chromodomain binding to methylated histone tails; Potency, µM (doses to about 114 µM), inactives show at the top dose activity change, negative = inhibition, most hits filed as inhibitors; AlphaScreen HP1-beta / biotin-H3K9me3 peptide binding; P83916; 390,000 tested, 0.56% active; AID 540317; also: nearly all actives have a fitted effect of over 70% in size
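Compound inhibition of the preformed complex between 50 nM HP1-beta and 50 nM biotinylated H3K9me3 peptide was read by AlphaScreen. Buffer was PBS pH 7.4 with 0.01% Tween-20. Incubations ran 30 min at room temperature, with 10 ug/mL donor/acceptor beads.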
PLK1 PBD inh: PLK1 (human) polo-box domain binding inhibition. P53350. Plk1 PBD binding of FITC phosphopeptide, fluorescence polarization. Potency, µM, without a hit: max response, negative = inhibition, actives largely listed as inhibitors. 360,000 tested, 2.8% active. AID 720504; also: series mostly up to about 57 µM; % is scaled to controls: 0 for no effect and ±100 for the full control effect; nearly all actives have a fitted effect of over 65% in size
JMJD2A Tudor: inhibitors of human JMJD2A Tudor domain. AlphaScreen JMJD2A-Tudor / H3K4me3 peptide binding. Potency, µM (top dose mostly 114 µM), for inactives: at the top dose activity change, negative = inhibition, most hits filed as inhibitors. 390,000 tested, 4.4% active. AID 504339; also: % is scaled to controls: 0 for no effect and ±100 for the full control effect; nearly all actives have a fitted effect of over 50% in size
Target sequence (O75164 whole entry, looked up, the tested form may be a part): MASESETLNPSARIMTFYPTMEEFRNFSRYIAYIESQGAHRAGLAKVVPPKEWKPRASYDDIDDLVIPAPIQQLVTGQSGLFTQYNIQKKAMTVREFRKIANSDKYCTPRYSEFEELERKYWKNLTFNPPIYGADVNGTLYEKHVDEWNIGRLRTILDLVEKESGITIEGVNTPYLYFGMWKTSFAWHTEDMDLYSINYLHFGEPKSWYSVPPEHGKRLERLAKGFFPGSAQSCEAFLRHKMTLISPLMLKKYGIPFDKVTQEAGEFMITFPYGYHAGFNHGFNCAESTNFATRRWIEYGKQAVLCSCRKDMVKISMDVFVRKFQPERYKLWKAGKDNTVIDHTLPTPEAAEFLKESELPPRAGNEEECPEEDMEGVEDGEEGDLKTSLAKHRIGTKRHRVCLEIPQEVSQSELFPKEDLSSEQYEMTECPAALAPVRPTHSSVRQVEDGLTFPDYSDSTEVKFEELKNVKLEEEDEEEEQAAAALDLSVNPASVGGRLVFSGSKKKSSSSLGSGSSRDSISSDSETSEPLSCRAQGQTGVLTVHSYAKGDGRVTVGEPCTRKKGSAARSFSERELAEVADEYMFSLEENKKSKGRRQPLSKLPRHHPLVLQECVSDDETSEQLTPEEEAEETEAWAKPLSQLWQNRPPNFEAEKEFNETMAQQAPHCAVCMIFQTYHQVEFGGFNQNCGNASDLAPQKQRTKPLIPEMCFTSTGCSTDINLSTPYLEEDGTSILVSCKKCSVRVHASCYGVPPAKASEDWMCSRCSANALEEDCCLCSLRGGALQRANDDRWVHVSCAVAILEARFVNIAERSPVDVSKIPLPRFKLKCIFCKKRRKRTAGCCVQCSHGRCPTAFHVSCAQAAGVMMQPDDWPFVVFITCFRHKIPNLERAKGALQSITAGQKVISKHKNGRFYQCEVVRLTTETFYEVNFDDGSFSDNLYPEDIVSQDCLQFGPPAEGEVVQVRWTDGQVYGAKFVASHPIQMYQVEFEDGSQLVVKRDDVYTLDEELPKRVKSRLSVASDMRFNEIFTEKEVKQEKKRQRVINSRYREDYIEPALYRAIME
BAZ2B inh: BAZ2B (human) inhibition; 360,000 tested, 4.4% active; Potency, µM (doses to about 114 µM), without a hit: at the highest dose activity change, negative = inhibition, actives largely listed as inhibitors; AlphaScreen BAZ2B-H3K14Ac peptide displacement; Q9UIF8; also: % is scaled to controls: 0 for no effect and ±100 for the full control effect; nearly all actives have a fitted effect of over 60% in size
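Inhibition is scored as reduced AlphaScreen emission. The BAZ2B/b-H3(5-23)K14Ac complex (50 nM each) in PBS pH 7.4, 0.01% Tween-20 meets compound (up to 110 uM) for 30 min at RT before bead addition.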
G9a inh: blocks human histone lysine methyltransferase G9a; Q96KQ7; G9a H3K9 monomethylation, AlphaScreen, 2 h; Potency, µM (top dose mostly 102 µM), without a hit: at the top dose activity, negative = inhibition, most hits filed as inhibitors; 350,000 tested, 8.8% active; also: % is scaled to controls: 0 for no effect and ±100 for the full control effect; nearly all actives have a fitted effect of over 75% in size
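Enzyme 20 nM + cpd, 15 min RT; add b-H3K9 pep 500 nM / SAM 20 uM; 2 h RT; anti-H3K9me1 Ab 0.5 ug/mL + SA donor / anti-rabbit acceptor beads 20 ug/mL each, 10 min; AlphaScreen read.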
* marks the source's active call; other numbers are inactive results; ? = inconclusive; . = no result given; [ ] = dose if it differs, or a comment. Calls follow the shape of the dose curve; as a rule, active = well fitted curve in the direction sought with a large enough effect; inconclusive = small, poorly fitted or top-dose-only effect, or another doubt; inactive = no such curve, though single readings can be large; an effect the other way counts as inactive or inconclusive. Potency is read from the fitted curve at half-maximal effect.

SMILES	Sfp inh	HP1b binding inh	PLK1 PBD inh	JMJD2A Tudor	BAZ2B inh	G9a inh
CC(NCC(O)COCc1ccc(Cl)cc1)c1ccccc1 (stereo unspecified)	19.6%	32.1%	-7.7%	-13.3%	-0.8%	-9.0%[59 µM]
Cc1cc(C)n2nc(SCC(=O)Nc3ccc(F)cc3[N+](=O)[O-])nc2n1	.	28.5%	-1.3%	-12.8%	.	.
O=C(NNS(=O)(=O)c1ccc(F)cc1)c1ccccc1F	9.7%	29.3%	-1.9%	-13.0%	-4.5%	25.5%
Nc1nc(CN2CCN(c3ccccn3)CC2)nc(Nc2ccc(Cl)cc2)n1	9.8%	13.2%	-9.2%	?	50.1µM*	50.1µM*
COC(=O)C1=C(C)N(CC2CCCO2)C(=O)/C1=C\c1ccc(O)cc1 (stereo unspecified)	-29.3%	?	-8.6%	35.5µM*	?	?
Cc1cccc(C2(c3cccc(C)c3)CC2C(=O)NCC2CCCO2)c1 (stereo unspecified)	17.8%	13.2%	26.7µM*	79.4µM*	0.0%	17.0%
CC(C)CC(c1nnnn1CCc1ccccc1)N1CCN(C(=O)c2ccco2)CC1 (stereo unspecified)	-6.2%	-18.2%	-26.4%	0.8%[11.4 µM]	3.0%	13.2%
Cc1oc(C)c(C(=O)Nc2ccccc2)c1C	0.3%	.	.	.	.	.
CCOc1ccc(/C(O)=C2/C(=O)C(=O)N(CCCN3CCOCC3)C2c2ccc(C)cc2)cc1C (stereo unspecified)	9.4%	36.0%	-5.0%	-33.9%	1.4%	?
CCC(C)(C)NC(=O)C(c1ccc(C)cc1)N(CCN1CCOCC1)C(=O)CNC(=O)c1cccs1 (stereo unspecified)	1.4%	-7.0%	29.9µM*	?	-13.1%	.
O=C(Oc1cccc2cccnc12)c1ccc(Br)o1	-16.1%	29.0%	-0.6%	-23.4%	50.1µM*	?
CC(=O)c1cccc(NC(=O)c2oc(C)nc2C)c1	10.9%	-12.3%	-18.9%	-17.3%	-1.6%	44.7µM*
Cc1ccc(N=Nc2c(=O)[nH]n3c(=O)cc(C)[nH]c23)cc1	1.2%	-16.8%	-8.0%	?	50.1µM*	?
COc1cc(OC)cc(C(=O)NNC(=O)CCNC(=O)c2ccc(Br)cc2)c1	.	28.2%	1.3%	11.4%	.	.
Cn1nccc1C(=O)N1CCN(C23CC4CC(CC(C4)C2)C3)CC1	12.1%	43.9%	-9.9%	-13.8%	-0.2%	.
CCOc1ccccc1NS(=O)(=O)c1c(C)[nH]c(C)c1C(=O)N1CCCCC1	9.0%	36.7%	-5.1%	-21.1%	-15.6%[57.1 µM]	-0.9%
O=C(Nc1nc(-c2cc3ccccc3oc2=O)cs1)c1ccco1	-20.0%	27.3%	-18.2%	-29.7%	?	35.5µM*
CN(CCNC(=O)c1ccc(/C=N/O)nc1)Cc1ccccc1	-8.9%	4.4%	-9.3%	8.91µM*	?	25.1µM*
CC1CC(=O)C2=C(C1)Nc1ccccc1SC2c1ccc(F)cc1 (stereo unspecified)	1.1%	36.3%	2.9%	-11.1%	-26.1%	1.1%[59 µM]
CCOC(=O)c1nc(C)n(-c2cc(OC)c(Cl)cc2Cl)n1	13.7%	7.1%	?	-16.6%	3.1%	3.7%
CCn1cnc2cc(NCc3nc4ccccc4n3Cc3ccccc3)ccc21	13.8%	-5.9%	-1.0%	44.7µM*	39.8µM*	?
CN(C)C(=O)n1nnnc1Cc1ccc(-c2ccccc2)cc1	0.7%	.	.	.	.	34.9%[59 µM]
COc1ccccc1-c1nc(S(=O)(=O)c2ccc(Cl)cc2)c(N2CCCCCC2)o1	.	-8.8%	.	-26.6%	-24.5%	?
CCCCn1c(N)c(N(CCOC)C(=O)c2ccco2)c(=O)[nH]c1=O	.	30.2%	-3.9%	-15.9%	-0.9%	?
O=C(CN1CCN(c2ncccn2)CC1)NCc1ccccc1	21.5%	37.0%	-1.3%	-12.9%	9.5%	56.2µM*
CN1CCC(NCCC(c2ccc(F)cc2)c2ccc(Cl)cc2)CC1 (stereo unspecified)	?	-19.1%[57 µM]	-9.4%	0.708µM*	50.1µM*	25.1µM*
O=C(CSc1nc2cc(Cl)ccc2s1)N1CCN(C(=O)c2ccco2)CC1	-25.2%	20.1%	-16.2%	-19.9%	-9.1%	44.7µM*
O=C(NC1CCCCC1)C(=S)NCCc1ccccc1	28.2µM*	-15.2%	23.8µM*	-5.5%	-9.1%	11.2µM*
COc1ccc(C(=O)NCc2cc(C)nc3ccccc23)cc1	2.5%	59.0%	?	-12.4%	-37.3%	-4.4%
